Data published in PubChem BioAssay (Tox21).
Results filed as inconclusive are left out. Activity calls are given as the source filed them. Unless noted, calls come from the whole dose curve; as a rule, active = well fitted curve in the direction sought with a large enough effect in the repeat runs; inconclusive = weak or mixed curves; inactive = no such curve, though single readings can be large; an effect the other way counts as inactive or inconclusive.

Assays:
[1] = qHTS assay to identify small molecule agonists of the peroxisome proliferator-activated receptor delta (PPARd) signaling pathway - cell viability counter screen (AID 743211); settings: PPARd-bla HEK293H viability, CellTiter-Glo luminescence, 17 h; series mostly up to 62.6 µM; note: % is set by controls: 0 for no effect and ±100 for the full control effect; nearly all actives have a fitted effect of over 55% in size
Summary of the method: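 Counter screen for cytotoxicity run in parallel with the PPARd reporter screen. Beta-lactamase reporter HEK293H cells exposed to compounds 17 h; ATP-based CellTiter-Glo luminescence quantified viability.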

[2] = biological target: Peroxisome proliferator-activated receptor delta (Homo sapiens) (UniProt Q03181); assay: qHTS assay to identify small molecule agonists of the peroxisome proliferator-activated receptor delta (PPARd) signaling pathway (AID 743212; calls by dose curve; note: % is set by controls: 0 for no effect and ±100 for the full control effect); settings: HEK293H PPARd-UAS-bla, beta-lactamase FRET ratio, 17 h; series mostly up to 62.6 µM
Sequence of Peroxisome proliferator-activated receptor delta (Homo sapiens) (Q03181 whole entry, looked up): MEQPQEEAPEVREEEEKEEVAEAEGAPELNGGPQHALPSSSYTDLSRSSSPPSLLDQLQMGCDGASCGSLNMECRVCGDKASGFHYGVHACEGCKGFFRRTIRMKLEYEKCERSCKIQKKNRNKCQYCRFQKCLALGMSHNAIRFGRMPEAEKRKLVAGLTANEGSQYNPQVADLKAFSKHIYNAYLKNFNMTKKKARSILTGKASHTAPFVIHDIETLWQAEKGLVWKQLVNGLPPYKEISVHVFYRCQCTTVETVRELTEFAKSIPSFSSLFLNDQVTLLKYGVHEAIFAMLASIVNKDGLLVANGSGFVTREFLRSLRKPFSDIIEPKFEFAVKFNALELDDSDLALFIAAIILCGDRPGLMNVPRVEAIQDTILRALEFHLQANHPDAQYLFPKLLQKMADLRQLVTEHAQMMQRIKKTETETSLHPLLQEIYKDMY
Summary of the method: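 GeneBLAzer PPARd UAS-bla HEK293H cells (beta-lactamase reporter under UAS control), plated and rested 5 h at 37 C, then exposed to compounds in DMSO at 37 C; LiveBLAzer B/G FRET substrate added, 2 h room temperature, fluorescence read.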

[3] = qHTS assay to identify small molecule antagonists of the peroxisome proliferator-activated receptor delta (PPARd) signaling pathway - cell viability counter screen (AID 743213); settings: PPARd-bla HEK293H viability, CellTiter-Glo luminescence, 17 h; series mostly up to 62 µM; note: % is set by controls: 0 for no effect and ±100 for the full control effect; nearly all actives have a fitted effect of over 50% in size
Summary of the method: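 Viability counter-screen, qHTS format: PPARd-bla HEK293H, L165041 300 nM final, 17 h compound exposure at 37 C, CellTiter-Glo luminescence after 30 min RT.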

[4] = biological target: Peroxisome proliferator-activated receptor delta (Homo sapiens) (UniProt Q03181); assay: qHTS assay to identify small molecule antagonists of the peroxisome proliferator-activated receptor delta (PPARd) signaling pathway (AID 743215; active = well fitted inhibition curve with a large enough effect in the signal ratio in the repeat runs, not every such curve was filed as active; the % refers to the signal ratio;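 note: cells stimulated with agonist L165041 at 300 nM final during compound exposure; % is set by controls: 0 for no effect and ±100 for the full control effect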); settings: HEK293H PPARd-UAS-bla, beta-lactamase FRET ratio, antagonist, 17 h; series mostly up to 62 µM
Summary of the method: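 With L165041 present at 300 nM final, compounds were incubated 17 h at 37 C on PPARd UAS-bla HEK293H cells. A FRET-based beta-lactamase substrate was then applied for 2 h at room temperature and fluorescence intensity recorded.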

[5] = biological target: Bile acid receptor (Homo sapiens) (UniProt Q96RI1); assay: qHTS assay to identify small molecule antagonists of the farnesoid-X-receptor (FXR) signaling pathway (AID 743217; active = well fitted inhibition curve with a large enough effect in the signal ratio in the repeat runs, not every such curve was filed as active; the % refers to the signal ratio; note: % is set by controls: 0 for no effect and ±100 for the full control effect); settings: HEK293T FXR-UAS-bla, beta-lactamase ratio, CDCA-stimulated, 16 h; series mostly up to 62.6 µM
Sequence of Bile acid receptor (Homo sapiens) (Q96RI1 whole entry, looked up): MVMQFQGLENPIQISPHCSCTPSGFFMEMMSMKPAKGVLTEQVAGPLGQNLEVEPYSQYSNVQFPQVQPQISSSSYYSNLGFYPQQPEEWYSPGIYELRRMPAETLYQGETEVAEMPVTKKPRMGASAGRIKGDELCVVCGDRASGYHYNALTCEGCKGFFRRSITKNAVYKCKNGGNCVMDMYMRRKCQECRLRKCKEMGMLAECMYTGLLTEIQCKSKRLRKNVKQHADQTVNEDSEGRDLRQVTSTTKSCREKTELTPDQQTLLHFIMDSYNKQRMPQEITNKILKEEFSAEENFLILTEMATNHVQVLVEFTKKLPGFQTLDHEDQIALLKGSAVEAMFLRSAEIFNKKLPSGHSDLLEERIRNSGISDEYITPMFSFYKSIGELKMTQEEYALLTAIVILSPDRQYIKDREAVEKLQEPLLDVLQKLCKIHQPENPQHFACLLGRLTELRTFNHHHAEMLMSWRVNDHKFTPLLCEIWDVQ
Summary of the method: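 In this cell-based antagonist screen, inhibition of CDCA-driven (50 uM final) UAS-beta-lactamase expression in HEK 293T cells was measured by FRET fluorescence following 16 h compound exposure at 37 °C.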

[6] = qHTS assay to identify small molecule agonists of the farnesoid-X-receptor (FXR) signaling pathway - cell viability counter screen (AID 743218); settings: FXR-bla HEK293T viability, CellTiter-Glo luminescence, 16 h; series mostly up to 62.6 µM; note: % is set by controls: 0 for no effect and ±100 for the full control effect; nearly all actives have a fitted effect of over 45% in size
Summary of the method: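 After 16 h at 37 C with test compounds, FXR-bla HEK 293T cells were given LiveBLAzer B/G substrate for 2 h at RT and then CellTiter-Glo; luminescence was taken after 30 min.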

[7] = biological target: Bile acid receptor (Homo sapiens) (UniProt Q96RI1); assay: qHTS assay to identify small molecule agonists of the farnesoid-X-receptor (FXR) signaling pathway (AID 743220; active = well fitted activation curve with a large enough effect in the signal ratio in the repeat runs, not every such curve was filed as active; the % refers to the signal ratio; note: % is set by controls: 0 for no effect and ±100 for the full control effect); settings: HEK293T FXR-UAS-bla, beta-lactamase FRET ratio, 16 h; series mostly up to 62.6 µM
Summary of the method: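 Beta-lactamase reporter under UAS control in GeneBLAzer FXR HEK 293T cells (5000/well) measured with LiveBLAzer FRET substrate after 2 h at room temperature. Compound exposure lasted 16 h at 37C.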

[8] = qHTS assay to identify small molecule antagonists of the farnesoid-X-receptor (FXR) signaling pathway - cell viability counter screen (AID 743221; active = well fitted cell-killing curve with a large enough effect in the repeat runs, not every such curve was filed as active; note: % is set by controls: 0 for no effect and ±100 for the full control effect; nearly all actives have a fitted effect of over 50% in size); settings: FXR-bla HEK293T viability, CellTiter-Glo luminescence, 16 h; series mostly up to 62.6 µM
Summary of the method: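 Multiplexed counter screen: viability of FXR-bla HEK 293T cells under agonist stimulation by chenodeoxycholic acid (50 uM, final) and test compound for 16 h at 37 C, measured by CellTiter-Glo luminescence in the reporter wells.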

[9] = qHTS assay to identify small molecule agonists of the vitamin D receptor (VDR) signaling pathway - cell viability counter screen (AID 743224); settings: VDR-bla HEK293T viability, CellTiter-Glo luminescence, 16 h; series mostly up to 62.6 µM; note: % is set by controls: 0 for no effect and ±100 for the full control effect; nearly all actives have a fitted effect of over 50% in size
Summary of the method: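 Here cell health was gauged by luminescent ATP detection (CellTiter-Glo, 30 min RT) in VDR-bla cells that had been incubated with test compounds for 16 h at 37C and 5% CO2.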

[10] = qHTS assay to identify small molecule antagonists of the vitamin D receptor (VDR) signaling pathway - cell viability counter screen (AID 743225); settings: VDR-bla HEK293T viability, CellTiter-Glo luminescence, 16 h; series mostly up to 61 µM; note: % is set by controls: 0 for no effect and ±100 for the full control effect; nearly all actives have a fitted effect of over 50% in size
Summary of the method: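 HEK293T VDR-bla; cpd + 1a,25-(OH)2D3 3 nM final, 16 h 37C/5% CO2; B/G FRET substrate 2 h RT; then CellTiter-Glo 30 min RT, luminescence.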

[11] = qHTS assay to identify small molecule agonists of the NFkB signaling pathway (AID 1159509; active = well fitted curve in the direction sought with a large enough effect in the signal ratio in the repeat runs, not every such curve was filed as active; the % refers to the signal ratio; note: % is set by controls: 0 for no effect and ±100 for the full control effect); settings: NFkB-bla ME-180 cells, beta-lactamase FRET ratio, 5 h; series mostly up to 61 µM
Summary of the method: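 After overnight attachment, reporter cells received test compounds, DMSO or positive controls and were incubated 5 hr at 37 C. FRET substrate was then added for 1.5 hr at room temperature before dual-emission fluorescence reading.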

[12] = qHTS assay to identify small molecule agonists of the endoplasmic reticulum stress response signaling pathway (AID 1159516; active = well fitted activation curve with a large enough effect in the signal ratio in the repeat runs, not every such curve was filed as active; the % refers to the signal ratio; note: % is set by controls: 0 for no effect and ±100 for the full control effect); settings: ESRE-bla HeLa, ER stress beta-lactamase reporter, 5 h; series mostly up to 61 µM
Summary of the method: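 Reporter HeLa cells (ESRE-beta-lactamase) underwent 5 hr compound incubation at 37 C and 5% CO2 in quantitative HTS format. Detection followed 2 hr of FRET substrate loading at room temperature.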

[13] = qHTS assay to identify small molecule antagonists of the retinoid-related orphan receptor gamma (ROR-gamma) signaling pathway - cell viability counter screen (AID 1159520); settings: Tet-on RORgamma CHO cells viability, ATP luminescence, 16 h; series mostly up to 92.4 µM
Summary of the method: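 Tet-on ROR gamma CHO cells (1,000/well) were plated 4 hr, given compounds in DMSO for 2 hr at 37 C, then induced with 1 uM final doxycycline for 16 hr. Viability was read as ATP by CellTiter-Glo luminescence after 30 min.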

[14] = biological target: Nuclear receptor ROR-gamma (Homo sapiens) (UniProt P51449); assay: qHTS assay to identify small molecule antagonists of the retinoid-related orphan receptor gamma (ROR-gamma) signaling pathway (AID 1159521); settings: Tet-on RORgamma CHO cells, RORE-luciferase, 16 h; series mostly up to 92.4 µM
Summary of the method: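 Cells were plated, rested 4 h at 37 C, exposed to compounds for 2 h, then given 1 uM final doxycycline hyclate to induce RORγ expression. After 16 h, ONE-Glo luminescence from the ROR response element reporter was measured.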

[15] = qHTS assay to identify small molecule agonists of the AP-1 signaling pathway (AID 1159526; calls by dose curve; note: % is set by controls: 0 for no effect and ±100 for the full control effect); settings: ME-180 AP-1-bla reporter, beta-lactamase FRET ratio, 5 h; series mostly up to 76.8 µM
[16] = biological target: Vitamin D3 receptor (Homo sapiens) (UniProt P11473); assay: qHTS assay to identify small molecule agonists of the vitamin D receptor (VDR) signaling pathway (AID 743222; calls by dose curve; note: % is set by controls: 0 for no effect and ±100 for the full control effect); settings: HEK293T VDR-UAS-bla, beta-lactamase FRET ratio, 16 h; series mostly up to 63.5 µM
Sequence of Vitamin D3 receptor (Homo sapiens) (P11473 whole entry, looked up): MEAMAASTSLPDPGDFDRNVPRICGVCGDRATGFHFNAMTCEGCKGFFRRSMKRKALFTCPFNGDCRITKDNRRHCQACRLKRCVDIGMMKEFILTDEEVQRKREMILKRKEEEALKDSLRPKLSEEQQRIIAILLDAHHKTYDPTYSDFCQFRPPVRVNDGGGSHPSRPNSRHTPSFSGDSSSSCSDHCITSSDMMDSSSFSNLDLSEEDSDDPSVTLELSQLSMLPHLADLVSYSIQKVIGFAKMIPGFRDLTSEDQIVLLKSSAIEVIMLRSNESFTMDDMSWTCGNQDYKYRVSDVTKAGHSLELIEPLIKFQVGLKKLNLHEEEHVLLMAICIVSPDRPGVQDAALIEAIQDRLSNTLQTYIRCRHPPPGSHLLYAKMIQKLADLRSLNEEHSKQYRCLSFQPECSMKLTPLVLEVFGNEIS
Summary of the method: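 VDR-bla cells were seeded, left 4 h, treated with compounds in DMSO for 16 h, incubated 2 h at RT with B/G FRET substrate, and read for fluorescence.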

[17] = biological target: Vitamin D3 receptor (Homo sapiens) (UniProt P11473); assay: qHTS assay to identify small molecule antagonists of the vitamin D receptor (VDR) signaling pathway (AID 743223; active = well fitted inhibition curve with a large enough effect in the signal ratio in the repeat runs, not every such curve was filed as active; the % refers to the signal ratio; note: % is set by controls: 0 for no effect and ±100 for the full control effect); settings: VDR-UAS-bla HEK293T, beta-lactamase FRET ratio, 16 h; series mostly up to 61 µM
Summary of the method: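 Cells carrying a VDR-driven beta-lactamase reporter (VDR-bla) were co-treated with compound and 3 nM final 1alpha,25-dihydroxyvitamin D3 for 16 h at 37C; reporter activity was measured as FRET substrate fluorescence after 2 h at room temperature.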

[18] = qHTS assay to identify small molecule agonists of the endoplasmic reticulum stress response signaling pathway - cell viability counter screen (AID 1159517; calls by dose curve); settings: ESRE-bla HeLa viability, CellTiter-Glo luminescence, 5 h; series mostly up to 61 µM
Summary of the method: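 Luminescence readout: CellTiter-Glo, 30 min RT, same wells as the ESRE-bla reporter read. HeLa ESRE-bla, 1,500 cells/well, o/n 37 C; cpd 5 hr 37 C/5% CO2.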

[19] = qHTS assay to identify small molecule agonists of the AP-1 signaling pathway - cell viability counter screen (AID 1159525; calls by dose curve; note: nearly all actives have a fitted effect of over 55% in size); settings: ME-180 AP-1-bla cells viability, ATP luminescence, 5 h; series mostly up to 76.8 µM
Summary of the method: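 ME-180 AP-1-bla, 2500 cells/well, Opti-MEM + 0.5% dialyzed FBS; overnight 37 °C; cpd 15-pt titration, 5 h 37 °C; CellTiter-Glo 30 min RT; luminescence read; normalised to TOAB and DMSO controls.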

[20] = qHTS assay to identify small molecule agonists of the NFkB signaling pathway - cell viability counter screen (AID 1159515; calls by dose curve; note: % is set by controls: 0 for no effect and ±100 for the full control effect; nearly all actives have a fitted effect of over 55% in size); settings: NFkB-bla ME-180 viability, CellTiter-Glo luminescence, 5 h; series mostly up to 61 µM
Summary of the method: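 5 hr compound treatment of NFkB-bla ME-180 cells (2,000/well, seeded overnight beforehand), followed by reporter substrate for 1.5 hr. CellTiter-Glo added afterward; luminescence after 30 min RT.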

C=C(C)C(=O)OC
inactive: outcome [1] | outcome [2] | outcome [3] | outcome [4] | outcome [5] | Potency [6] | outcome [7] | outcome [8] | outcome [9] | outcome [10] | outcome [11] | outcome [12] | outcome [13] | outcome [14] | outcome [15]

CNC(=O)NC
inactive: outcome [1] | outcome [2] | outcome [4] | outcome [5] | Potency [6] | outcome [7] | outcome [8] | outcome [16] | outcome [17] | outcome [9] | outcome [11] | outcome [12] | outcome [18] | outcome [13] | outcome [14] | outcome [19] | outcome [15]

O=c1[nH]c(=O)c2[nH]c(=O)[nH]c2[nH]1
inactive: activity change, negative = cytotoxicity [1] 7.12% [at 13.2 µM] | activation [2] 2.22% [at 13.2 µM] | viability change, negative = cytotoxic [3] -1.61% [at 13.7 µM] | ratio activity, negative = inhibition [4] -0.0973% [at 13.7 µM] | viability change, negative = cytotoxic [6] 18.5% [at 13.2 µM] | activity change, negative = cytotoxicity [8] 0.395% [at 13.2 µM] | activity change, negative = cytotoxicity [9] -0.867% [at 13.2 µM] | viability change, negative = cytotoxic [10] 18.1% [at 6.95 µM] | activation [11] -0.0901% [at 6.95 µM] | activation [12] -2.27% [at 6.95 µM] | activity change, negative = cytotoxicity [18] -24.3% [at 6.95 µM] | activity, negative = cytotoxicity [13] -0.126% [at 8.39 µM] | activity change, negative = inhibition [14] 25.7% [at 8.39 µM] | viability change, negative = cytotoxic [19] 10.8% [at 6.97 µM] | activation [15] -0.69% [at 6.97 µM]

Nc1ccnc(=O)[nH]1
inactive: outcome [1] | outcome [2] | outcome [3] | outcome [4] | Potency [6] | outcome [8] | outcome [16] | outcome [9] | outcome [11] | outcome [12] | outcome [18] | outcome [13] | outcome [14] | outcome [15]

CN[C@@H]1[C@@H](O)[C@@H](O[C@@H]2[C@H](O)[C@H](O[C@H]3OC(CN)=CC[C@H]3N)[C@@H](N)C[C@H]2N)OCC1(C)O (some centres not stated)
inactive: outcome [1] | outcome [2] | outcome [3] | outcome [4] | Potency [6] | outcome [8] | outcome [17] | outcome [9] | outcome [10] | outcome [11] | outcome [18] | outcome [14] | outcome [19] | outcome [15]

C=CCOc1c(Br)cc(C(C)(C)c2cc(Br)c(OCC=C)c(Br)c2)cc1Br
inactive: outcome [1] | outcome [3] | outcome [5] | Potency [6] | outcome [7] | outcome [8] | outcome [16] | outcome [9] | outcome [10] | outcome [11] | outcome [12] | outcome [18] | outcome [13] | outcome [19] | outcome [15]

O=c1cc(O)c(Cl)c[nH]1
inactive: outcome [1] | outcome [2] | outcome [3] | outcome [4] | outcome [5] | Potency [6] | outcome [8] | outcome [16] | outcome [17] | outcome [9] | outcome [10] | outcome [20] | outcome [12] | outcome [18] | outcome [13] | outcome [14] | outcome [19] | outcome [15]

CCOC(=O)C(C)(C)C
inactive: outcome [1] | outcome [2] | outcome [3] | outcome [4] | outcome [5] | Potency [6] | outcome [7] | outcome [8] | outcome [16] | outcome [17] | outcome [9] | outcome [10] | outcome [20] | outcome [12] | outcome [18] | outcome [13] | outcome [14] | outcome [19] | outcome [15]
